Bioassay records as filed in PubChem.
Most compounds without a hit are left out; they make up all but 1.5% or so of the library.
PriA SSB inh: inhibitors of Klebsiella pneumoniae PriA binding to SSB C-terminal tail, primary screen, biochemical, AlphaScreen. AlphaScreen SSBct-PriA binding, biotinylated peptide. inhibition, % at 33 µM. 0.6% of 430,000 active; in the data active = inhibition mostly above about 37%, no sharp cut-off; inactive = mostly below about 20%;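 note: plate controls were negative control peptide for no effect and reference peptide for full effect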
Sa RN4220 lethal: growth inhibition of S. aureus RN4220, primary screen, OD600; 16 h; inhibition, % (test concentration not listed); 0.33% of 330,000 active; in the data active = inhibition above about 85%;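 note: plate controls were untreated cells for no effect and reference antibiotic for full effect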
ugtP null kill: growth inhibition of ugtP-null S. aureus, primary screen, RN4220 ugtP deletion, OD600; growth inhibition, % (test concentration not listed); 0.54% of 330,000 active; AID 1259309, 2017; 16 h; in the data active = growth inhibition above about 68%;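 note: plate controls were untreated wells for no effect and antibiotic for full effect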
CCHF vOTU inh: CCHFV vOTU protease inhibitors, primary screen, biochemical, Pep-AMC substrate, fluorescence | AID 651958, 2012 | Crimean-Congo hemorrhagic fever virus L polyprotein viral ovarian tumor (vOTU) protease … | inhibition, % at 11.5 µM | 0.55% of 370,000 active; in the data active = inhibition above about 30%; note: 0% = vehicle wells with enzyme and 100% = no enzyme wells
DUSP3 inh: VHR1 phosphatase inhibitors, primary screen, biochemical, absorbance, uHTS. Dual specificity protein phosphatase 3 (Homo sapiens), P51452. 0.52% of 290,000 active. inhibition, % at 13.3 µM. recombinant VHR phosphatase, pNPP absorbance; in the data active = inhibition above about 50%
Target sequence (P51452 whole entry, looked up): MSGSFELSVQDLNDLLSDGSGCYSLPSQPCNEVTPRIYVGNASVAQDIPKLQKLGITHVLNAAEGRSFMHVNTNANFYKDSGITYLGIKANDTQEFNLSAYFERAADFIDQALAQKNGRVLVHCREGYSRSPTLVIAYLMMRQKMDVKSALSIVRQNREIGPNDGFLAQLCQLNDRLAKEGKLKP
* marks the source's active call; other numbers are inactive results; / = no result shown.

SMILES	PriA SSB inh	Sa RN4220 lethal	ugtP null kill	CCHF vOTU inh	DUSP3 inh
OCCN1CCN(c2ncnc3scc(-c4ccc(F)cc4)c23)CC1	-15	4	14	-9	21
O=C(COc1cccc2c1CCN(Cc1ccccc1F)C2=O)N1CCCCC1	-10	3	2	-5	52*
O=C(O)c1ccccc1NSc1ccccc1[N+](=O)[O-]	-6	13	-8	2	18
CSc1ncccc1C(=O)NCC1CCCCC1	3	5	8	-3	51*
Cc1ccc(C)c2c1[nH]c1ccc([N+](=O)[O-])cc12	-10	80	84*	17	-2
COc1ccc(CCNC(=O)C[C@H]2CSc3ncc(C)c(=O)n32)cc1	-6	/	/	/	/
CCOc1ccc(C(=O)/C=C/Nc2ccc(S(=O)(=O)Nc3cc(C)nc(C)n3)cc2)cc1	-1	1	-2	-7	50*
O=C(Cc1ccccc1Br)N1CCN(c2cc3c(nn2)CCCC3)CC1	2	/	/	/	/
COc1cc(C2C(=C(O)c3ccccc3)C(=O)C(=O)N2c2ccccn2)ccc1O (stereo not given)	-7	/	/	/	/
Brc1cc(-c2ccccn2)nc(-c2ccccn2)c1	58*	/	/	/	/
CCCCCCCC[n+]1cccc(C(=O)N(CC)CC)c1	2	2	8	-2	8
CCN(CC)CCOC(=O)c1ccc(N/C=C(\C#N)c2nc(-c3cc4ccccc4oc3=O)cs2)cc1	-14	/	/	/	/
Oc1ccc(Cl)cc1Cc1ccccc1	-18	-6	-7	-1	/
CCCOc1cccc(C(=O)NC(=S)Nc2ccc(N3CCN(C)CC3)cc2)c1	20	9	95*	2	31
COc1ccc(-c2csc(CN3CCN(C(=O)c4ccc(Br)o4)CC3)n2)cc1	44*	/	/	/	/
COC(=O)c1ccc(Oc2ccc(C(C)(C)C)cc2)c([N+](=O)[O-])c1	-5	-15	95*	1	25
O=C(Nc1ccc(Cl)cc1)Nc1ccccc1C(=O)O	-6	5	-5	-5	57*
Cc1cccc(OCC(=O)Nc2cccc(C(=O)Nc3ccccc3C(=O)O)c2)c1	-3	15	10	11	-8
O=C(Nc1ccc(F)cc1)Nc1ccccc1F	-9	2	-1	12	56*
O=C(CN1CCC(c2nnc(-c3ccsc3)o2)CC1)NCc1ccco1	-1	/	/	/	/
Cc1ccc(C)n1CC(=O)Nc1nc(-c2ccccn2)cs1	100*	/	/	/	/
Cc1cc(C)c(C(=O)/C=C/c2c3ccccc3cc3ccccc23)cc1C	3	/	/	/	/
Cn1cccc1C(CNC(=O)c1ccc2c(c1)OCO2)N1CCc2ccccc2C1 (stereo not given)	13*	/	/	/	/
O=C(NCCn1ccc(-c2ccncc2)n1)C1(c2ccccc2)CCOCC1	-10	/	/	/	/
O=C(c1ccc(Br)o1)N1CC(N2C(=O)C3CC=CCC3C2=O)C1 (stereo not given)	-1	/	/	/	/
SMILES	PriA SSB inh	Sa RN4220 lethal	ugtP null kill	CCHF vOTU inh	DUSP3 inh
O=C(CCc1ccc(C(F)(F)F)cc1)NCc1ccc(C(=O)c2ccsc2)s1	-2	/	/	/	/
CC(=NNC(=O)c1cccc2ccccc12)c1ccccn1	66*	22	7	/	/
c1ccc(Nc2cccc(Nc3ccccc3)c2)cc1	66*	-16	-21	-9	-19
c1ccc2c(c1)CCN(C1CNC1)C2	1	/	/	/	/
CN(C)c1nc(NCc2ccccc2)nc(NN=Cc2ccc(Cl)cc2Cl)n1	-12	-5	-9	/	/
CCOc1cccc2cc(-c3nnc(NC(=O)Cc4ccc(OC)cc4)o3)oc12	-9	/	/	/	/
Nc1nnc(SCC(=O)c2ccc([N+](=O)[O-])cc2)s1	8	95*	54	-7	9
O=S(=O)(Nc1ccc(NCC2CCCO2)nn1)c1ccccc1 (stereo not given)	-27	/	/	/	/
CC(C)c1ccc(NC(=O)Nc2c[nH]c3ccccc23)cc1	39*	/	/	/	/
CCOC(=O)C[N+](C)(C)CCOC1CC2CCC1(C)C2(C)C (stereo not given)	-15	1	13	1	23
COc1ccc2c(c1)C(=NO)c1cc(OC)ccc1-2	-5	-3	100*	12	20
O=C(CNS(=O)(=O)c1cccc(Cl)c1)NCc1cccc(Oc2ccccn2)c1	2	/	/	/	/
COc1ccccc1C1NC=C([N+](=O)[O-])C=C1[N+](=O)[O-] (stereo not given)	45*	10	7	4	-5
COc1ccc(-c2csc(-n3nc(C)cc3N)n2)cc1OC	8	/	/	/	/
Cc1ccc(-c2cc(C(F)F)nc(N3CCC(C)CC3)n2)cc1	-21	-5	91*	3	7
Cc1ccc(C(=O)NCCc2nnc3ccc(SCC(=O)NCc4ccc(F)cc4)nn23)cc1	-5	4	2	6	57*
COC(=O)C1=C(c2ccccc2OCc2ccccc2)C[C@@H]2CC[C@H]1N2C(=O)NCc1ccc(N(C)C)cc1	53*	0	9	5	/
O=C(CC1S/C(=N\N=C/c2ccco2)NC1=O)c1ccccc1 (stereo not given)	2	/	/	/	/
CCOC(=O)CCC(NC(=O)c1ccc(NCN2C(=O)c3ccccc3C2=O)cc1)C(=O)OCC (stereo not given)	-11	3	-3	11	15
O=S1(=O)N=C(NN=Cc2cccs2)c2ccccc21	55*	3	2	/	/
C=CCC(C(=O)OC)(C(=O)OC)c1ccc([N+](=O)[O-])cn1	-2	-1	-6	-2	52*
CCN1/C(=C\C=C\C2=[N+](CC)c3ccccc3C2(C)C)C(C)(C)c2ccccc21	-14	100*	100*	/	12
Cc1ccc(-c2csc3ncnc(N4CCN(S(=O)(=O)c5cccs5)CC4)c23)cc1	8	97*	98*	/	/
COc1cc2c(=O)n(CC3CCCO3)c(=O)n(CC(=O)Nc3ccc(F)cc3F)c2cc1OC (stereo not given)	104*	1	-2	-5	-2
CC(=O)OCC1=C(C(=O)O)N2C(=O)[C@@H](NC(=O)CSc3ccncc3)[C@H]2SC1	4	100*	99*	10	/
SMILES	PriA SSB inh	Sa RN4220 lethal	ugtP null kill	CCHF vOTU inh	DUSP3 inh
CCN(Cc1ccccc1)S(=O)(=O)c1ccc(C(=O)N(CCCN(C)C)c2nc3cc(C)cc(C)c3s2)cc1	43*	5	-17	-5	/
COc1ccc(CCNC(=O)c2cc(-c3ccccn3)nc3c(Cl)cccc23)cc1OC	-8	-1	5	-13	15
c1ccc2nc3c(ccc4ccccc43)cc2c1	-18	-4	38	2	/
CSc1ccc(CNC(=O)CSc2nccn2-c2cccc(C(=O)NCc3ccco3)c2)cc1	46*	/	/	/	/
O=S(=O)(NCC[C@H](O)C1CC1)c1ccccc1Cl	-3	/	/	/	/
Cn1nc(CNS(=O)(=O)c2ccc(Cl)s2)cc1C1CC1	-4	/	/	/	/
CCCOc1ccc(S(=O)(=O)NC2CC(C)(C)NC(C)(C)C2)cc1C	-2	/	/	/	/
O=C(NC(=S)Nc1cccnc1Cl)c1ccc(Cl)cc1Cl	-2	/	/	/	/
CC(=O)OC[C@H]1O[C@@H](Sc2cccc3cccnc23)[C@H](OC(C)=O)[C@@H](OC(C)=O)[C@H]1OC(C)=O	40*	4	14	-14	-13
O=C(Nc1ccc(Nc2ccccc2)cc1)C(=O)c1c[nH]c2ccccc12	48*	/	/	/	/
COC(=O)c1ccccc1NC(=O)C(=O)NCc1ccncc1	-6	4	9	4	56*
Cc1ccc(-c2ccc(SCc3c(F)cccc3Cl)nn2)cc1	-13	/	/	/	/
O=C(NCc1cccnc1)C1CN(S(=O)(=O)C2CC2)C1	-10	/	/	/	/
Cc1cc(/C=C(\C#N)C(=O)N2CCCCC2)cc(C)c1O	6	4	-2	6	58*
CN1/C(=C\C=C(/C#N)C(=O)Nc2ccc(Cl)cc2)C(C)(C)c2ccccc21	-12	/	/	-5	-1
